Results reported in PubChem BioAssay (Tox21).
Inconclusive results are not listed. A structure can be active in one record and inactive in another. The source made the active and inactive calls. The call rests on the fitted dose curve.

How the values were obtained:
[1] = target: Acetylcholinesterase (Homo sapiens) (UniProt P22303); experiment: Acetylcholinesterase (AChE) small molecule antagonists: colormetric cell-based qHTS assay (AID 1347395); further: nearly all actives have a fitted effect of over 30% in size
Sequence of Acetylcholinesterase (Homo sapiens) (P22303 whole entry, looked up): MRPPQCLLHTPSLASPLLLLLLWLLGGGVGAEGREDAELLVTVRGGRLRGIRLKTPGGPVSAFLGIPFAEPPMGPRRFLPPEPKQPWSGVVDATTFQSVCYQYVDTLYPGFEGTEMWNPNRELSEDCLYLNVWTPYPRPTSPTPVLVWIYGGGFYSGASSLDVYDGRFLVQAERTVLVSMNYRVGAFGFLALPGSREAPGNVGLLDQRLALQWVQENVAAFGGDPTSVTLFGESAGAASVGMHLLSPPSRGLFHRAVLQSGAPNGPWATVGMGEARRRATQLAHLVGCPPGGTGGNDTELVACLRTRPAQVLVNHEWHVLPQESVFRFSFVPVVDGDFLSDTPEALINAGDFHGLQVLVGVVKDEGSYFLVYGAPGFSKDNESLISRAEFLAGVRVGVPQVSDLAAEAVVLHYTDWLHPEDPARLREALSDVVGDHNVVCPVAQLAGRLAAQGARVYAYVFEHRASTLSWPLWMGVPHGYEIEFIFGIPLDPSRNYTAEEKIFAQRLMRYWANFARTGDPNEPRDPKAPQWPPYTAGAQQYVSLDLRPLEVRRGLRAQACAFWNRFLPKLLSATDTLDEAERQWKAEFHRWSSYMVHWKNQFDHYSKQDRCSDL
In short: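 Colorimetric read-out: DTNB detects thiocholine released when cellular AChE in SH-SY5Y cells hydrolyses acetylthiocholine. Cells attached overnight, received compound for 30 min at 37 C, then substrate mix for 90 min at 37 C.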

[2] = target: Acetylcholinesterase (Homo sapiens) (UniProt P22303); experiment: Acetylcholinesterase (AChE) small molecule antagonists: enzyme-based qHTS assay (AID 1347397); details: Potency: AChE enzyme activity inhibition; outcome: AChE enzyme activity inhibition; further: nearly all actives have a fitted effect of over 55% in size
In short: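 First, recombinant human AChE (50 mU/mL as dispensed) received test compound or DMSO. Second, plates stood 30 min at room temperature. Third, DTNB and acetylthiocholine were added, followed by 10 min at room temperature and colorimetric detection.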

[3] = target: Acetylcholinesterase (Homo sapiens) (UniProt P22303); experiment: Acetylcholinesterase (AChE) small molecule antagonists: fluorescence cell-based qHTS assay (AID 1347398); details: Potency: AChE activity; outcome: AChE activity; further: nearly all actives have a fitted effect of over 50% in size; further: potency means the concentration at half of the fitted maximal effect
In short: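 Homogeneous quantitative HTS format. SH-SY5Y cells seeded at 2,000 per well settle overnight at 37 C. Compound pretreatment runs 30 min (37 C, 5% CO2); substrate/probe mix then reacts 40 min at RT before reading 490/520 nm.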

[4] = target: Acetylcholinesterase (Homo sapiens) (UniProt P22303); experiment: Acetylcholinesterase (AChE) small molecule antagonists: enzyme-based qHTS assay with human liver microsomes (AID 1347399); details: Potency: qHTS inhibition; outcome: qHTS inhibition; further: nearly all actives have a fitted effect of over 60% in size
In short: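 Recombinant human AChE (50 mU/mL in the enzyme mix) and human liver microsomes (0.25 mg/mL final) were preincubated with compound and NADPH (0.25 mg/mL final) for 30 min at 37 C. Acetylthiocholine/DTNB was then added; thiocholine was read colorimetrically after 10 min at room temperature.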
On the % scale 0 is the no-effect control and ±100 the full control effect.

N#CCC(=O)NN
inactive: Potency [1] | Potency [2] | Potency [3] | Potency [4]

OC(CCCN1CCCCC1)(c1ccccc1)c1ccccc1
inactive: Potency [1] | Potency [2] | Potency [3] | Potency [4]

Cc1c(C(C)C)c(=O)n(-c2ccccc2)n1C
inactive: Potency [1] | Potency [2] | Potency [3] | Potency [4]

O=C(Cl)c1c(Cl)c(Cl)c(C(=O)Cl)c(Cl)c1Cl
inactive: Potency [1] | Potency [2] | Potency [3] | Potency [4]

CCCCCCOC(=O)CCCCCCCC(=O)OCCCCCC
inactive: Potency [1] | Potency [2] | Potency [3] | Potency [4]

CCn1cc(C(=O)O)c(=O)c2cnc(N3CCCC3)nc21
inactive: activity, negative = inhibition [1] 2.45% [at 10.5 µM] | activity change, negative = inhibition [2] 0.534% [at 10.5 µM] | activity change, negative = inhibition [3] 15.4% [at 10.5 µM] | activity change, negative = inhibition [4] -1.77% [at 10.5 µM]

CCCCCCCCOc1ccc(C(=O)c2ccccc2)c(O)c1
inactive: Potency [1] | Potency [2] | Potency [3] | Potency [4]

COc1cc([C@H]2Oc3cc([C@H]4Oc5cc(O)cc(O)c5C(=O)[C@@H]4O)ccc3O[C@@H]2CO)ccc1O
inactive: Potency [1] | Potency [2] | Potency [3] | Potency [4]

Nc1ccc(S(=O)(=O)Nc2cnc3ccccc3n2)cc1
inactive: Potency [1] | Potency [2] | Potency [3] | Potency [4]

O=C(O)C(S)C(S)C(=O)O (stereo not given)
inactive: Potency [1] | Potency [2] | Potency [3] | Potency [4]

Cc1ncc([N+](=O)[O-])n1CCO
inactive: Potency [1] | Potency [2] | Potency [3] | Potency [4]

CC1(C)O[C@@H]2[C@@H](CO[C@@]3(COS(N)(=O)=O)OC(C)(C)O[C@@H]23)O1
inactive: Potency [1] | Potency [2] | Potency [3] | Potency [4]

CC(=O)OC(C)(C)C
inactive: Potency [1] | Potency [2] | Potency [3] | Potency [4]

C[Si](C)=O
inactive: activity, negative = inhibition [1] -2.31% [at 10.5 µM] | activity change, negative = inhibition [2] -1.81% [at 10.5 µM] | activity change, negative = inhibition [3] 0.274% [at 10.5 µM] | activity change, negative = inhibition [4] -0.0165% [at 10.5 µM]

CCCCC(CC)COC(=O)CCCCC(=O)OCc1ccccc1 (stereo not given)
inactive: Potency [1] | Potency [2] | Potency [3] | Potency [4]

CCOc1cc(OCC)c(C(C)=O)cc1OCC
inactive: Potency [1] | Potency [2] | Potency [3] | Potency [4]

O=C1c2ccccc2C(=O)c2cc(O)ccc21
inactive: Potency [1] | Potency [2] | Potency [3] | Potency [4]

Cc1ccc(NC(=O)N(C)C)cc1NC(=O)N(C)C
inactive: Potency [1] | Potency [2] | Potency [3] | Potency [4]

CCCCOCCOC(=O)c1ccccc1C(=O)OCCOCCCC
inactive: Potency [1] | Potency [2] | Potency [3] | Potency [4]

Cc1ccc(C)c(O)c1C
inactive: Potency [1] | Potency [2] | Potency [3] | Potency [4]

CC(C)(C)NC(N)=O
inactive: Potency [1] | Potency [2] | Potency [3] | Potency [4]

C=C1c2cccc(O)c2C(O)=C2C(=O)[C@]3(O)C(O)=C(C(N)=O)C(=O)[C@@H](N(C)C)[C@@H]3[C@@H](O)[C@H]12
inactive: Potency [1] | Potency [2] | Potency [3] | Potency [4]

CCCCCCCCS(=O)C(C)Cc1ccc2c(c1)OCO2 (stereo not given)
inactive: Potency [1] | Potency [2] | Potency [3] | Potency [4]

O=C(N/N=C/c1ccc([N+](=O)[O-])o1)c1ccc(O)cc1
inactive: Potency [1] | Potency [2] | Potency [3] | Potency [4]

CC(=O)CC(C)(C)O
inactive: Potency [1] | Potency [2] | Potency [3] | Potency [4]

CC(=O)O[C@]1(C(C)=O)CC[C@H]2[C@@H]3C=C(Cl)C4=CC(=O)[C@@H]5C[C@@H]5[C@]4(C)[C@H]3CC[C@@]21C
inactive: Potency [1] | Potency [2] | Potency [3] | Potency [4]

C[C@]1(Cn2ccnn2)[C@H](C(=O)O)N2C(=O)C[C@H]2S1(=O)=O
inactive: Potency [1] | Potency [2] | Potency [3] | Potency [4]

C[N+]1(CC2COC(c3ccccc3)(c3ccccc3)O2)CCCCC1 (stereo not given)
inactive: activity, negative = inhibition [1] -0.268% [at 23.6 µM] | activity change, negative = inhibition [2] 0.437% [at 23.6 µM] | activity change, negative = inhibition [3] -6.49% [at 23.8 µM] | activity change, negative = inhibition [4] 4.03% [at 23.6 µM]

OC1CCCC1
inactive: Potency [1] | Potency [2] | Potency [3] | Potency [4]

O=C1C=CC(=O)N1c1ccccc1
active: Potency [3] 35.6 µM
inactive: Potency [1] | Potency [2] | Potency [4]

Nc1ccn([C@@H]2O[C@H](CO)[C@@H](O)[C@@H]2O)c(=O)n1
inactive: Potency [1] | Potency [2] | Potency [3] | Potency [4]

CC(C)NCC(O)COc1ccc(COCCOC(C)C)cc1 (stereo not given)
inactive: Potency [1] | Potency [2] | Potency [3] | Potency [4]

CC(C)c1cccc(O)c1
inactive: Potency [1] | Potency [2] | Potency [3] | Potency [4]

FC(F)(F)c1ccc(Cl)c(Cl)c1
inactive: Potency [1] | Potency [2] | Potency [3] | Potency [4]

CC(=O)[C@@]1(O)CC[C@H]2[C@@H]3C[C@H](C)C4=CC(=O)CC[C@]4(C)[C@H]3CC[C@@]21C
inactive: Potency [1] | Potency [2] | Potency [3] | Potency [4]

c1ccc(CCCc2ccncc2)cc1
inactive: Potency [1] | Potency [2] | Potency [3] | Potency [4]

CCCCOC(=O)c1ccc(O)cc1
36 µM (active) and inactive: Potency [3]
inactive: Potency [1] | Potency [2] | Potency [4]

OC(CCN1CCCCC1)(c1ccccc1)c1ccccc1
inactive: Potency [1] | Potency [2] | Potency [3] | Potency [4]

CCCCS
inactive: Potency [1] | Potency [2] | Potency [3] | Potency [4]

CN(C)CCCNCCCN(C)C
inactive: Potency [1] | Potency [2] | Potency [3] | Potency [4]

COCC(=O)Nc1c(I)c(C(=O)NCC(O)CO)c(I)c(C(=O)N(C)CC(O)CO)c1I (stereo not given)
inactive: Potency [1] | Potency [2] | Potency [3] | Potency [4]

Cc1ccc(Cl)c(Nc2ccccc2C(=O)O)c1Cl
inactive: Potency [1] | Potency [2] | Potency [3] | Potency [4]

Cc1ccc(S(=O)(=O)NC2CCCCC2)cc1
inactive: Potency [1] | Potency [2] | Potency [3] | Potency [4]

Cc1ccccc1S(N)(=O)=O
inactive: Potency [1] | Potency [2] | Potency [3] | Potency [4]

CC1=CC2C3CC(C=C3C)C2C1 (stereo not given)
inactive: Potency [1] | Potency [2] | Potency [3] | Potency [4]

CCCCC(CC)COC(=O)/C=C\C(=O)OCC(CC)CCCC (stereo not given)
inactive: Potency [1] | Potency [2] | Potency [3] | Potency [4]

Cc1cc(=O)n(-c2ccccc2)n1C
inactive: Potency [1] | Potency [2] | Potency [3] | Potency [4]

O=S(=O)(Cl)c1c(Cl)cccc1Cl
inactive: Potency [1] | Potency [2] | Potency [3] | Potency [4]

CCCCCCOC(=O)c1ccc(O)cc1
inactive: Potency [1] | Potency [2] | Potency [3] | Potency [4]

OCCN(CCO)CCN(CCO)CCO
inactive: Potency [1] | Potency [2] | Potency [3] | Potency [4]

CCOC(=O)[C@H](CCc1ccccc1)N[C@@H](C)C(=O)N1CCC[C@H]1C(=O)O
inactive: Potency [1] | Potency [2] | Potency [3] | Potency [4]

c1cnc(N2CCN(Cc3ccc4c(c3)OCO4)CC2)nc1
inactive: Potency [1] | Potency [2] | Potency [3] | Potency [4]

Cc1cc2c(s1)Nc1ccccc1N=C2N1CCN(C)CC1
inactive: Potency [1] | Potency [2] | Potency [3] | Potency [4]

NC(=O)N[C@@H](CCC(=O)O)C(=O)O
inactive: Potency [1] | Potency [2] | Potency [3] | Potency [4]

CCCCCCCCCCCCCCCCI
inactive: activity, negative = inhibition [1] 1.24% [at 23.6 µM] | activity change, negative = inhibition [2] 1.36% [at 23.6 µM] | activity change, negative = inhibition [3] 3.93% [at 23.8 µM] | activity change, negative = inhibition [4] 0.294% [at 23.6 µM]

O=C1CCC(N2C(=O)c3ccccc3C2=O)C(=O)N1 (stereo not given)
inactive: Potency [1] | Potency [2] | Potency [3] | Potency [4]

CN1C(=O)CC(C)(c2ccccc2)C1=O (stereo not given)
inactive: Potency [1] | Potency [2] | Potency [3] | Potency [4]

COc1ccccc1OCC1CNC(=O)O1 (stereo not given)
inactive: Potency [1] | Potency [2] | Potency [3] | Potency [4]

CCCCCCCCCCCCCBr
inactive: Potency [1] | Potency [2] | Potency [3] | Potency [4]

CC1=CC(O)CC(C)(C)C1 (stereo not given)
inactive: Potency [1] | Potency [2] | Potency [3] | Potency [4]
